Among the data in PubChem BioAssay (EPA / NIEHS) are outcome and AC50 values, retold here.

Active and inactive are the calls of the source. Rule for the calls: active = hit-call score of the fitted dose curve at least 0.9, where 1 is the maximum; inactive = score below 0.9.

A short description of this experiment: ATG_PXRE_CIS: Attagene CIS-FACTORIAL HepG2 Assay for human Pregnane X Receptor Element (PXRE) (AID 2282957). Conditions: HepG2 Attagene CIS-FACTORIAL PXRE reporter, mRNA; actives raise or lower the signal. On the procedure:
ATG_CIS is a cell-based, multiplexed-readout assay that uses HepG2, a human liver cell line, with measurements taken at 24 hours after chemical dosing in a 24-well plate.ATG_PXRE_CIS is one of 52 assay component(s) measured or calculated from the ATG_CIS assay. It is designed to make measurements of mRNA induction, a form of inducible reporter, as detected with fluorescence intensity signals by Reverse transcription polymerase chain reaction (RT-PCR) and Capillary electrophoresis technology.Data from the assay component ATG_PXRE_CIS was analyzed into 1 assay endpoint. This assay endpoint, ATG_PXRE_CIS, was analyzed with bidirectional fitting relative to DMSO as the negative control and baseline of activity. Using a type of inducible reporter, measures of mRNA for gain or loss-of-signal activity can be used to understand the reporter gene at the transcription factor-level as they relate to the gene NR1I2. Furthermore, this assay endpoint can be referred to as a primary readout, because this assay has produced multiple assay endpoints where this one serves a reporter gene function. To generalize the intended target to other relatable targets, this assay endpoint is annotated to the nuclear receptor intended target family, where the subfamily is non-steroidal.
Human liver HepG2 cells are transiently transfected with multiple reporter transcription units (MRTUs) in 6-well plates using FuGene 6 reagent (Roche; 3 ml FuGene/1 mg DNA). The MRTU constructs are regulated by a cis-regulating element (promoter). […] A major difference between the CIS and TRANS system is that in CIS activities of endogenous TFs are measured, whereas the TRANS assay evaluates changes in activities of exogenous, chimeric NR-Gal4 proteins. […] At the end of 24 hour incubation, total RNA was isolated using TriZol reagent (Invitrogen). The isolated RNA is then reverse-transcribed using oligo(dT) primer and Mo-MLV reverse transcriptase (Invitrogen) with DNAse I (Ambion) treatment for 30 min. The one-tenth of the produced cDNA was amplified by PCR using Taq DNA polymerase (Invitrogen) and two reporter sequence-specific primers. The PCR products were fluorescently labeled by primer extension with 6-arboxyfluorescein (6-FAM) 5'-labeled reporter sequence-specific primer (2 min at 95 C, 20 s at 68 C and 10 min at 72 C) and these products were digested with 5U of HpaI (New England Biolabs) for 2h at 37 C. The fragments were purified using Qiaquick PCR columns (Qiagen), analyzed on an ABI 3130xL genetic analyzer (Applied Biosystems) with peak positions identified by using a set of X-rhodamine (ROX)-labeled MapMarker1000 molecular weight standards (BioVentures). The raw capillary electrophoresis data was processed using Attagraph software (Attagene).
As to `OC[C@H]1O[C@@H](Oc2ccc(O)cc2)[C@H](O)[C@@H](O)[C@@H]1O`, the compound was called inactive. Take `CN(C)c1cccc(O)c1`: the AC50 was 6.77 µM (active). In the case of `BrCc1cccc(Oc2ccccc2)c1`, the AC50 is 26.3 µM (active). Same read-out and setting: then `O=C1c2ccccc2C(=O)c2c(O)ccc(O)c21`, with 7.05 µM (active). For the compound `CCCCCCCCCCCC(=O)OC[C@@H](O)[C@H]1OC[C@H](O)[C@H]1O`, the result was inactive.

As to `O=c1c(O)c(-c2ccc(O)cc2)oc2cc(O)cc(O)c12`, the AC50 is 39.1 µM (active).

For `COCCc1ccc(OCC(O)CNC(C)C)cc1` (stereo not given), the concentration at half-maximal activity (AC50) was 55 µM (active). As to `OCCc1ccccc1`, the result was inactive. For `O=C(Nc1ccc([N+](=O)[O-])cc1)Nc1ccc([N+](=O)[O-])cc1` (tested in a mixture with another compound), the call was inactive. For the compound `CS(=O)(=O)c1ccc(Cl)cc1`, the AC50 was 100 µM (active). `O=C1NC2NC(=O)NC2N1` (stereo not given): the AC50 is 27.9 µM (active). Same read-out and setting: with `CC(C)(CO)[C@@H](O)C(=O)NCCC(=O)O` the figure was 53.4 µM (active). As for `C1CCOC1`, the AC50 was 37.3 µM (active). Regarding `CC(C)=CCCC(C)CC(=O)O` (stereo not given), the AC50 was 27.3 µM (active).

Regarding `Cc1ccc(S(=O)(=O)Oc2ccc(N=Nc3ccc(-c4ccc(N=Nc5c(O)ccc6cc(S(=O)(=O)O)cc(S(=O)(=O)O)c56)c(C)c4)cc3C)cc2)cc1`, the AC50 was 4.91 µM (active). As to `C=C[Si]1(C)O[Si](C)(C=C)O[Si](C)(C=C)O[Si](C)(C=C)O1` (stereo not given), the AC50 was 2.51 µM (active). Regarding `CCNCCO`, the call was inactive. On the same count and under the same terms, then `COc1ccc(N)c([N+](=O)[O-])c1`, with “inactive”.

With `[O-]n1ccccc1=S.[O-]n1ccccc1=S.[Zn+2]`, the compound was classed as inactive.

`Clc1ccc(C(c2ccccc2Cl)C(Cl)Cl)cc1` (stereo not given): the AC50 was 1.5 µM (active).

Consider `COC(=O)C=C(C)CCC=C(C)C`, for which the AC50 was 7.51 µM (active). For the compound `NCCNc1cccc2ccccc12`, the result was inactive. As to `CCN(CC)C(=O)N(CC)CC`, the AC50 is 52 µM (active).

As for `O=C1OC(=O)c2c(Cl)c(Cl)c(Cl)c(Cl)c21`, the compound was classed as inactive. As for `C=Cc1ccc(C(C)(C)C)cc1`, the AC50 is 27.4 µM (active).

Take `N#Cc1cscn1`: the concentration at half-maximal activity (AC50) is 71.7 µM (active). Still for that read-out and setting: then `CCCCCCCCCCCCN1CCCCCC1=O`, with 1.46 µM (active). Take `OCCCCC(O)CO` (stereo not given): the compound was classed as inactive. Take `CC(=O)c1c(C)c([N+](=O)[O-])c(C(C)(C)C)c([N+](=O)[O-])c1C`: the AC50 was 2.28 µM (active). On to `COc1cccc(OC)c1O`, for which the AC50 was 27 µM (active). Regarding `CN(C)c1ccncc1`, the AC50 is 71.6 µM (active).

For the compound `C=CCN(CC=C)CC=C`, the call was inactive. On the same count and under the same terms, then `C=C(C#N)C(=O)OCC`, with “inactive”.

With `CC(CN=Cc1ccccc1O)N=Cc1ccccc1O` (stereo not given), the compound was classed as inactive. For the compound `CCN(CCN)c1cccc(C)c1`, the AC50 is 36.2 µM (active). For `CCOC(=O)C(C#N)=C(c1ccccc1)c1ccccc1`, the AC50 is 1.39 µM (active). On the same count and under the same terms, with `C1=CC2C3C=CC(C3)C2C1` (stereo not given) the figure was 36.3 µM (active); with `Oc1ccc2cc(SSc3ccc4cc(O)ccc4c3)ccc2c1`, 6.48 µM (active).

As for `C#CC(C)(O)CC(C)C` (stereo not given), the compound was classed as inactive.

For `CCC(C)c1cc([N+](=O)[O-])cc([N+](=O)[O-])c1OC(=O)OC(C)C` (stereo not given), the AC50 is 0.731 µM (active).

A word on the AC50: it is the concentration at which the activity in the assay is half-maximal.
